# A selection: hits, their analogues and other compounds. The true share with any hit is near 7.4%.
# FLuc counter: counter-screen for miR-21 project: firefly luciferase inhibitors or activators; AID 588342; Potency, µM (top dose mostly 57.5 µM), usual class: inhibitors; purified FLuc, Km substrates, luminescence inhibition; 360,000 compounds, 6.9% hits; P08659; also: nearly all actives have a fitted effect of over 55% in size
# Target sequence (P08659 whole entry, looked up): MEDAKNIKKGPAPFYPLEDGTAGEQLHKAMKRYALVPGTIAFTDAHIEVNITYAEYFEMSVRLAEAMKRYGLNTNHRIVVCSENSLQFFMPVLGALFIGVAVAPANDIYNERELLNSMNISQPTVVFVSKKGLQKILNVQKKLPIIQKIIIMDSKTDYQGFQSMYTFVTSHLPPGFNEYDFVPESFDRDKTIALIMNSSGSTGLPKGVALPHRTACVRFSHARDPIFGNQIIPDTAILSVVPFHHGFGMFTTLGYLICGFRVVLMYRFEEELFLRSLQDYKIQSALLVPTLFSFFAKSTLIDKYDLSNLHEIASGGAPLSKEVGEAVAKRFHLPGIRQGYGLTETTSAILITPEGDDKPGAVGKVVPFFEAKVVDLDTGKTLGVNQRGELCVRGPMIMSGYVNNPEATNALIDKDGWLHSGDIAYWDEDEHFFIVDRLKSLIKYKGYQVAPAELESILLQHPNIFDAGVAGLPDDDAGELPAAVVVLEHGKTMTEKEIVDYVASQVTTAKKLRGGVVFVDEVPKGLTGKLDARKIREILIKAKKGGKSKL
#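 Purified P. pyralis luciferase, 10 nM final, with Km-level 10 uM D-luciferin and 10 uM ATP in 50 mM Tris acetate pH 7.5, 10 mM Mg acetate, 0.01% Tween-20, 0.05% BSA; 6-point qHTS titration about 60 µM downward; luminescence read.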
# SMN2 splice enh: SMN2 splice variant enhancement; HEK293 SMN2-luciferase splicing reporter, luminescence, 30-36 h; Potency, µM (doses to about 46.1 µM), hits mostly activators; 210,000 compounds, 2.8% hits; AID 1458; also: nearly all actives have a fitted effect of over 55% in size
#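 HEK293 cells carry an SMN2 […]–luciferase reporter in which exon 7 inclusion puts luciferase in frame. Cells were plated 10-12 h before compound addition, then incubated 30-36 h at 37C. ONE-Glo luminescence was read; sodium butyrate at 4.5 mM final served as control.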
# NPC1 promoter act: NPC1 promoter activation; Huh7 NPC1 promoter luciferase reporter, 24 h; 320,000 compounds, 2.4% hits; Potency, µM (titrated, usually from 9.22 µM), most hits filed as activators; also: nearly all actives have a fitted effect of over 60% in size
#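 Cells: Huh7 expressing luciferase under the NPC1 promoter, 1500/well. Seeded 2 h, compound added, incubated 24 h at 37 °C. Luciferase reagent, 10 min ambient, then luminescence.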
# KinaseGlo FLuc: Kinase-Glo luciferase inhibition (counter-screen) | Kinase-Glo luciferase, ATP luminescence, 8 min | Potency, µM (top dose mostly 38.3 µM), actives largely listed as inhibitors | AID 1379 | 200,000 compounds, 0.28% hits | Q27757; also: nearly all actives have a fitted effect of over 60% in size
#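 Recombinant Kinase-Glo luciferase, 10 uM ATP (linear range), luciferin; imidazole pH 7.2 / KCl / MgCl2 / Tween / BSA buffer; 8 min RT; luminescence.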
# Rab9 promoter act: activates the Rab9 promoter. Huh7 Rab9 promoter-luciferase reporter, luminescence, 24 h. 320,000 compounds, 2.8% hits. Potency, µM (series often up to 9.22 µM), usual class: activators; also: nearly all actives have a fitted effect of over 60% in size
#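 Luminescence from Amplite-detected luciferase (10 minutes, ambient) reports Rab9 promoter activation. Before that, stable Rab9-luciferase Huh7 cells (1500/well, reduced-serum OP-MEM I plus 10% FBS) were exposed to compound for 24 hours at 37C.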
# ELG1 genotox: inducers of genotoxicity in HEK293T ELG1-luciferase cells; HEK293T ELG1-luciferase reporter, luminescence, 16 h; Potency, µM (titrated, usually from 46 µM), usual class: activators; 330,000 compounds, 1.3% hits; also: nearly all actives have a fitted effect of over 60% in size
#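 16 hr compound incubation (37 °C, 5% CO2) of HEK293T cells carrying luciferase-tagged ELG1; luciferase then measured by ONE-Glo luminescence after 30 min at RT.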
# Hits are given with their value; i = inactive; ? = inconclusive; nt = no result shown; [ ] = another dose, or the depositor's remark. Calls follow the shape of the dose curve; as a rule, active = well fitted curve in the direction sought with a large enough effect; inconclusive = small, poorly fitted or top-dose-only effect, or another doubt; inactive = no such curve, though single readings can be large; an effect the other way counts as inactive or inconclusive.
SMILES,FLuc counter,SMN2 splice enh,NPC1 promoter act,KinaseGlo FLuc,Rab9 promoter act,ELG1 genotox
Cc1ccc(C(=O)NCC(=O)OCc2cc(=O)n3c(C)csc3n2)cc1,i,nt,nt,nt,nt,nt
O=C(CN1CCC(n2cnc3cc(F)ccc32)CC1)Nc1ccccc1Br,i,i,i,i,i,i
c1ccc2c(c1)oc1c(NCC3CCCO3)ncnc12 (stereo not given),17µM,i,i,i,i,i
O=C(CC1CCCCC1)NCCOc1ccccc1,i,i,i,i,i,i
O=C(Nc1ccc2c(c1)OCO2)Nc1ccc(F)cc1F,6.01µM,nt,1.41µM,nt,1.41µM,?
Cc1onc(-c2ccccc2)c1C(=O)Nc1ncc([N+](=O)[O-])s1,i,nt,i,nt,i,i
COc1ccc(NC(=O)Nc2cc(C)ccc2OC)cc1,?,i,i,?,i,i
O=C1NCCC/C1=N/Nc1ccc(F)cc1,i,i,i,i,i,?
COCCn1c(C)cc(C(=O)CSc2ccc(NC(C)=O)cc2)c1C,?,i,?,i,2µM,?
Cc1cc(C(=O)N/N=C/C(Cl)=C/c2ccccc2)c(C)o1,9.5µM,nt,i,nt,i,i
COC(=O)C(NC(=O)c1ccco1)(Nc1ccc(Br)cn1)C(F)(F)F (stereo not given),i,nt,i,nt,i,i
CCOC(=O)N1CCc2c(sc(NC(=O)C3=COCCO3)c2C(N)=O)C1,11µM,nt,i,nt,i,i
Fc1ccc2nc(Nc3nc4c(F)cc(F)cc4s3)sc2c1,8.5µM,nt,?,nt,i,i
CCN(c1ccccc1)S(=O)(=O)c1cccc(C(=O)NCC2(N(C)C)CCCCC2)c1,i,nt,i,nt,i,i
CCn1c(C)c(C)c2cc(C(=O)NC3CCCCCC3)ccc21,12µM,nt,i,nt,?,i
O=C(c1ccccc1)c1ccc2n1CC[C@H]2C(=O)O,nt,i,nt,i,nt,nt
CN(C)S(=O)(=O)c1ccc(Cl)c(NC(=O)CN2CCN(Cc3ccc4c(c3)OCO4)CC2)c1,i,nt,i,nt,i,i
Cn1c(O)c(/C=N/NC(=O)c2cc3ccccc3cc2O)c2ccccc21,17µM,nt,?,nt,3.5µM,?
C/C(=N\Nc1ccc(C(=O)O)cc1)c1ccc(Cl)s1,0.95µM,nt,0.4µM,nt,0.28µM,i
C/C(=N\NC(=O)c1cccs1)c1ccc(C(=O)O)s1,i,nt,i,nt,i,?
Cc1cccnc1NC(=O)CCC(=O)c1cccs1,i,nt,i,nt,i,i
Cc1cc(C)c(NC(=O)Cn2ccn(-c3cccc(Cl)c3)c(=O)c2=O)c(C)c1,i,nt,nt,nt,nt,nt
O=C(Nc1nnc(-c2ccc(F)cc2)s1)c1ccco1,2.69µM,nt,2.82µM,nt,3.16µM,?
Cc1cc(/C=N/NC(=O)c2cccs2)c(C)n1-c1ccccc1,0.0849µM,?,0.631µM,i,0.794µM,?
CCOc1ccccc1NC(=O)C(NCC1(N2CCCCC2)CCCCC1)c1ccccc1 (stereo not given),i,i,i,i,i,i
SMILES,FLuc counter,SMN2 splice enh,NPC1 promoter act,KinaseGlo FLuc,Rab9 promoter act,ELG1 genotox
COc1ccc(S(=O)(=O)N(C)C[C@H]2Oc3c(cccc3N(C)C)C(=O)N([C@H](C)CO)C[C@@H]2C)cc1,nt,nt,nt,nt,nt,i
CN1CCN(c2ccc(NC(=O)c3ccc4c(c3)OCO4)cc2)CC1,11µM,?,2.5µM,i,1.8µM,?
CCOc1ccc(N(C(=O)c2snc(C(N)=O)c2N)C(C(=O)NCC2CCCO2)c2ccc(C)o2)cc1 (stereo not given),13.5µM,nt,i,nt,i,i
Cn1c(=O)n(C)c2cc(NS(=O)(=O)c3ccc(Cl)cc3)c(NCc3ccccc3)cc21,15.1µM,i,nt,nt,nt,nt
O=C(/C=C/c1ccc(-c2ccccc2[N+](=O)[O-])o1)c1ccc(F)cc1,13µM,i,i,i,i,i
O=C(/C=C/c1cccc(F)c1)Nc1cc(S(=O)(=O)N2CCOCC2)ccc1Cl,nt,nt,nt,nt,nt,i
Cc1cc(-c2ccc(Br)cc2)n[nH]1,19µM,?,?,i,?,?
Cc1cccc(NC(=O)Nc2ccc(Cl)cc2)n1,?,nt,i,nt,?,i
COc1ccc(C(=O)Nc2scc(-c3ccc(Cl)cc3Cl)c2C(N)=O)cc1,4.8µM,i,2.8µM,i,3.2µM,i
C=CCc1c(C)nc(-c2ccccc2)nc1N/N=C/c1ccncc1,6µM,i,i,i,i,i
COc1ccc(NC(=O)C2CCN(c3cc(C)nc4c(-c5ccc(Cl)cc5)c(C)nn34)CC2)cc1,i,i,nt,nt,nt,nt

# High-throughput results (PubChem BioAssay)
